Experiment [1] is described as follows: Nuclear factor erythroid 2-related factor 2/antioxidant responsive element (Nrf2/ARE) small molecule agonists: qHTS cell viability counter screen in human keratinocytes (AID 1919968; active = well fitted curve in the direction sought with a large enough effect in the repeat runs; an effect the other way counts as inactive or inconclusive; note: nearly all actives have a fitted effect of over 55% in size; note: potency is the fitted concentration of half-maximal effect). The method in brief:
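Seed 1,500 KeratinoSens cells per well, then incubate 5 h at 37 C/5% CO2. Add compounds in DMSO and incubate 23 h. Add CellTiter-Fluor, wait 1 h and read fluorescence.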

Experiment [2] is described as follows: Nuclear factor erythroid 2-related factor 2/antioxidant responsive element (Nrf2/ARE) small molecule agonists: luciferase reporter gene qHTS assay in human keratinocytes (AID 1919969). Note: nearly all actives have a fitted effect of over 35% in size. Note: potency is the fitted concentration of half-maximal effect. Background: In a reporter assay the amount or activity of a reporter protein is the signal.
The target in experiment [3] is Gonadotropin-releasing hormone receptor (Homo sapiens) (UniProt P30968). In words: Human gonadotropin-releasing hormone receptor (GnRHR) small molecule agonists, calcium flux assay in GnRHR-HEK293 cells (AID 1920063). Note: nearly all actives have a fitted effect of over 35% in size. The method in brief:
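Cells: HEK293 stably expressing human GnRHR. Steps: overnight (18 h) culture, 1 h calcium dye loading at 37 C, compound addition, kinetic fluorescence read at 480/540 nm. Each compound tested at 15 concentrations in triplicate.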
Background: A change in cytosolic calcium serves as a functional read-out for many receptors and channels.

The nature of experiment [4]: p53 small molecule agonists, cell-based qHTS assay with human liver microsomes (AID 1963577). The method in brief: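 Compounds act here after metabolic activation: human liver microsomes and NADPH, both at 0.5 mg/mL final, were co-added to p53RE-bla cells. Incubation ran 16 h at 37 C, followed by LiveBLAzer detection.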
In general terms: qHTS replaces the single test concentration by a dilution series.

Experiment [5] can be described thus: p53 small molecule agonists, cell-based qHTS assay with rat liver microsomes (AID 1963578). The method in brief:
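Read-out is beta-lactamase reporter fluorescence (LiveBLAzer, 2 h, room temperature, dark) in p53RE-bla cells treated 16 h at 37 C with compound, rat liver microsomes and NADPH, both 0.5 mg/mL final.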

A short description of experiment [6]: p53 small molecule agonists, cell-based qHTS assay with human liver microsomes: qHTS cell viability counter screen (AID 1963579). Note: nearly all actives have a fitted effect of over 45% in size. The method in brief:
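Cells carrying the p53 response-element beta-lactamase reporter are treated for 16 h at 37 C with test compounds in the presence of human liver microsomes and NADPH (both 0.5 mg/mL final); ATP-based CellTiter-Glo luminescence then reports viability.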

Experiment [7] in a line: p53 small molecule agonists, cell-based qHTS assay with rat liver microsomes: qHTS cell viability counter screen (AID 1963580). Note: nearly all actives have a fitted effect of over 45% in size. The method in brief:
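p53RE-bla HCT-116 cells (4,000/well) rested 5 h at 37 C, then given Tox21 compounds in DMSO with rat liver microsomes (0.5 mg/mL final) plus NADPH (0.5 mg/mL final) for 16 h at 37 C. Viability read by CellTiter-Glo luminescence after 30 min at room temperature.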

A short description of experiment [8]: p53 small molecule agonists, cell-based qHTS assay: qHTS cell viability counter screen (AID 1963581). Note: nearly all actives have a fitted effect of over 45% in size. A digest of the protocol:
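Cells: HCT-116 with p53 response element-driven beta-lactamase. Treatment: 16 h, 37 C, compounds in DMSO. Read: CellTiter-Glo luminescence after 30 min RT.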

A short description of experiment [9]: p53 small molecule agonists, cell-based qHTS assay (AID 1963582; active = well fitted activation curve with a large enough effect in the signal ratio in the repeat runs, not every such curve was filed as active; the % refers to the signal ratio). The method in brief: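 Quantitative HTS in p53RE-bla cells: after a 5 h settling period, compounds delivered in DMSO were left on cells for 16 h at 37 C, and reporter induction was measured as fluorescence following 2 h substrate loading.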
Experiment [10] addresses 5-hydroxytryptamine receptor 2A (Homo sapiens) (UniProt P28223). The experiment in a line: 5-hydroxytryptamine receptor 2A (HTR2A) small molecule antagonists, cell-based qHTS assay (AID 1963586). Note: nearly all actives have a fitted effect of over 45% in size. Note: potency is the fitted concentration of half-maximal effect. The method in brief: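 Antagonist-mode intracellular calcium assay: DOI (4 nM) added after 5 min compound pre-incubation at room temperature to dye-loaded HTR2A-CHO cells. Fluorescence followed for 3 min, sampled every second.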

For experiment [11] the target is unchanged. The experiment in a line: 5-hydroxytryptamine receptor 2A (HTR2A) small molecule agonists, cell-based qHTS assay (AID 1963587). Note: nearly all actives have a fitted effect of over 30% in size. Note: potency is the fitted concentration of half-maximal effect. A digest of the protocol:
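HTR2A-CHO cells, plated 18 h at 37 C/5% CO2, dye-loaded 1 h at 37 C; compounds in DMSO added by pin tool (agonist mode). Intracellular calcium flux read as kinetic fluorescence on FDSS over 2 min at 1 s intervals.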

For experiment [12], the target named is Muscarinic acetylcholine receptor M1 (Homo sapiens) (UniProt P11229). In words: Cholinergic receptor muscarinic 1 (CHRM1) small molecule antagonists, cell-based qHTS assay (AID 1963588). Note: nearly all actives have a fitted effect of over 40% in size. The method in brief:
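CHRM1-CHO calcium-flux assay, antagonist mode. Cells were seeded 18 h, dye-loaded 1 h at 37 C and given compound for 5 min at RT, then acetylcholine was added at 50nM. FDSS fluorescence was read 3 min; 15 concentrations, three runs.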

For experiment [13] the target is unchanged. In words: Cholinergic receptor muscarinic 1 (CHRM1) small molecule agonists, cell-based qHTS assay (AID 1963589). Note: nearly all actives have a fitted effect of over 35% in size. A digest of the protocol:
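Agonist-mode qHTS in CHO cells stably carrying human muscarinic M1. Intracellular calcium is tracked by fluorescence every second after compound transfer; each compound runs at 15 concentrations in three independent runs.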

Experiment [14] in a line: cAMP Responsive Elements (CRE) small molecule agonists, cell-based qHTS assay (AID 1963590). A digest of the protocol: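 Agonist mode qHTS in CRE-bla HEK 293T cells: compounds dosed from DMSO for 3 h at 37 C/5% CO2, followed by LiveBLAzer B/G FRET substrate for 2 h at room temperature.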
Experiment [15] is described as follows: cAMP Responsive Elements (CRE) small molecule antagonists, cell-based qHTS assay (AID 1963591; active = well fitted inhibition curve with a large enough effect in the signal ratio in the repeat runs, not every such curve was filed as active; the % refers to the signal ratio). The method in brief: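 Antagonist mode: test compounds are co-incubated with the adenylyl cyclase activator NKH477 (0.25 uM final) on CRE-bla HEK293T cells for 3 h at 37 °C, followed by LiveBLAzer substrate loading.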
Experiment [16] has as its target Beta-2 adrenergic receptor (Homo sapiens) (UniProt P07550). The experiment in a line: Adrenergic beta2 receptor (ADRB2) small molecule agonists, cell-based qHTS assay (AID 1963593).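 Note: CHO cells stably overexpressing human ADRB2.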 A digest of the protocol:
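CHO cells stably over-expressing ADRB2 were plated overnight at 37C, then dosed with compounds plus a stimulation mix containing 100uM IBMX and 25uM Ro-20-1724 for 0.5hr at room temperature. cAMP was measured by HTRF competition, 1hr.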

Experiment [17] has as its target D(2) dopamine receptor (Homo sapiens) (UniProt P14416). In words: Dopamine D2 receptor (DRD2) small molecule agonists, cell-based qHTS assay (AID 1963594). Note: nearly all actives have a fitted effect of over 35% in size. A digest of the protocol: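 HEK293 cells stably expressing DRD2 were cultured 24 h at 37 C, then given Ro20-1724 (0.1 mM final) and compounds for 10 min at room temperature. NKH477 (200nM) was then added for 30 min. cAMP was read by HTRF.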

The target is the same in experiment [18]. The experiment in a line: Dopamine D2 receptor (DRD2) small molecule antagonists, cell-based qHTS assay (AID 1963595; active = well fitted inhibition curve with a large enough effect in the signal ratio in the repeat runs, with a control signal flat; the % refers to the signal ratio). A digest of the protocol:
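HTRF cAMP read-out at 665 and 620 nm emission (340 nm excitation). Antagonist mode: compounds were tested against 12 nM quinpirole in DRD2-HEK293 cells, with 200 nM NKH477 raising cAMP and 0.1 mM Ro20-1724 blocking its breakdown.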

In experiment [19] the target is Beta-2 adrenergic receptor (Homo sapiens) (UniProt P07550). In words: Adrenergic beta2 receptor (ADRB2) small molecule antagonists, cell-based qHTS assay (AID 1963592). Note: series mostly up to about 92 µM; nearly all actives have a fitted effect of over 50% in size. A digest of the protocol: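 Cells (CHO, stable ADRB2 overexpression) incubated 18-20hr at 37C; compounds added from DMSO; agonist mix (1nM isoproterenol, 100uM IBMX, 25uM Ro-20-1724) added; 0.5hr RT; d2-cAMP and anti-cAMP-cryptate added; 1hr RT; 665/615 nm read.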
Sequence of Beta-2 adrenergic receptor (Homo sapiens) (P07550 whole entry, looked up): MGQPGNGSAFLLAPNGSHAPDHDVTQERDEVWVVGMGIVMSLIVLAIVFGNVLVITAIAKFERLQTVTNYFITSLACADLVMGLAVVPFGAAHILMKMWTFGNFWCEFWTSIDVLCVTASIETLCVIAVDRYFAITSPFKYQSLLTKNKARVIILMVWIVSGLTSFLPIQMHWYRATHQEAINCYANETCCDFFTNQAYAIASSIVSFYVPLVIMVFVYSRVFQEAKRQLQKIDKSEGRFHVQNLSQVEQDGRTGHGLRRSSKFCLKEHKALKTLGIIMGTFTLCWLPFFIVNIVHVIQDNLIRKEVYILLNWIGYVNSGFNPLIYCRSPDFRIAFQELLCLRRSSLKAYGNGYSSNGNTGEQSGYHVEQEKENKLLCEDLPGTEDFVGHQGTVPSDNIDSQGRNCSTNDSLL

Experiment [20] deals with KiSS-1 receptor (Homo sapiens) (UniProt Q969F8). The experiment in a line: Human kisspeptin (KISS1R) small molecule agonists, calcium flux assay in KISS1R-HEK293 cells (AID 1920064; active = well fitted curve in the direction sought with a large enough effect in the repeat runs; an effect the other way counts as inactive or inconclusive). The method in brief:
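Cells plated and incubated 18 h; dye added, 1 h at 37 C; compounds in DMSO pinned in; signal read at 480/540 nm every second for 3 min. Each compound tested at 15 concentrations in triplicate.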

Molecules are shown by their SMILES. “And” between values parts separate entries of the source, which are not always exact repeats. Equal entries are not always repeated. Records with an inconclusive call do not appear. Some compounds were tested as several samples or in several runs, with calls that do not always agree. The source made the active and inactive calls. Unless noted, calls come from the whole dose curve.

Sequence of D(2) dopamine receptor (Homo sapiens) (P14416 whole entry, looked up): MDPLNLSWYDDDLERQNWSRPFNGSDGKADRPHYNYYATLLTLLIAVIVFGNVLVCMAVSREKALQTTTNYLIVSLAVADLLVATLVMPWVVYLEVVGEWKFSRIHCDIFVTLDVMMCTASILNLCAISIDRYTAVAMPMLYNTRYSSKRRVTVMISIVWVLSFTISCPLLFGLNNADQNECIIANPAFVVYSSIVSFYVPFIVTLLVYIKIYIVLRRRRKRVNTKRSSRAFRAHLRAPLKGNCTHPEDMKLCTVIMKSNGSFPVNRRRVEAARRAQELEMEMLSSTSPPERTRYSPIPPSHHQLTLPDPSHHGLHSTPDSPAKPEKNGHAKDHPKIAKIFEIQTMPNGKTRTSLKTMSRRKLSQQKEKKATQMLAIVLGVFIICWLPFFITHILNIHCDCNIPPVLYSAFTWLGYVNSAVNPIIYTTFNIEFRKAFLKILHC
Sequence of Gonadotropin-releasing hormone receptor (Homo sapiens) (P30968 whole entry, looked up): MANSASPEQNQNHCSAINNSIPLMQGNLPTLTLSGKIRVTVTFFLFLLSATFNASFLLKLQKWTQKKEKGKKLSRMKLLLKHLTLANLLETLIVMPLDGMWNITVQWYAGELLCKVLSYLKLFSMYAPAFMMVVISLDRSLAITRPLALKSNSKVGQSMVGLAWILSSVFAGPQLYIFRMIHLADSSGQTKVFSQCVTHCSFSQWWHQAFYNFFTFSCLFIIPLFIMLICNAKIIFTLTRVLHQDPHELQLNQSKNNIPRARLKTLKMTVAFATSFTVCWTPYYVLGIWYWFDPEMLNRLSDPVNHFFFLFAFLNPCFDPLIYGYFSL
Sequence of 5-hydroxytryptamine receptor 2A (Homo sapiens) (P28223 whole entry, looked up): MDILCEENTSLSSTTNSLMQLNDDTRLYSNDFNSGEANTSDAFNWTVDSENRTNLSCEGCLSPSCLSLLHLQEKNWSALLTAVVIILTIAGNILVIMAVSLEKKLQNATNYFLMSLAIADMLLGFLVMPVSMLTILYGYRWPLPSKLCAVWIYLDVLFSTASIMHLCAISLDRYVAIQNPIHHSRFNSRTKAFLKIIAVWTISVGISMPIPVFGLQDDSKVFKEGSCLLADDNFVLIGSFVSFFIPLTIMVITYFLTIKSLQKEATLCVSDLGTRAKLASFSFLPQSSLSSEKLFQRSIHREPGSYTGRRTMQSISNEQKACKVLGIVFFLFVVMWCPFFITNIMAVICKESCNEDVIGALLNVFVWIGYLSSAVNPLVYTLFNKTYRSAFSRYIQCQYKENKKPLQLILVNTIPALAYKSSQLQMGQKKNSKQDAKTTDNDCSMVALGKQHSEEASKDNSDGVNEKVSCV
Sequence of Muscarinic acetylcholine receptor M1 (Homo sapiens) (P11229 whole entry, looked up): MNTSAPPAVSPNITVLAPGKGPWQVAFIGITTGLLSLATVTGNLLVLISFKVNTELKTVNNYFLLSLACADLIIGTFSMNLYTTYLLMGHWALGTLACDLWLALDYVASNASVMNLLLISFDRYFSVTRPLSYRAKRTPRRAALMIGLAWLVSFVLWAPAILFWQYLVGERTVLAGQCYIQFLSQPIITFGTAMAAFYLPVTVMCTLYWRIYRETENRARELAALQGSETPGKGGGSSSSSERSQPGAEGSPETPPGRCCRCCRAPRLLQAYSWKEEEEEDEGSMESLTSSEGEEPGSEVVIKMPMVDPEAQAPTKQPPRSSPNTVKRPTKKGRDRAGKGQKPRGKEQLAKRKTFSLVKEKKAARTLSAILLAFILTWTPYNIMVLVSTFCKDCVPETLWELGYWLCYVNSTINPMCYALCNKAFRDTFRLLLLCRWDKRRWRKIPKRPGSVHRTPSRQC
Sequence of KiSS-1 receptor (Homo sapiens) (Q969F8 whole entry, looked up): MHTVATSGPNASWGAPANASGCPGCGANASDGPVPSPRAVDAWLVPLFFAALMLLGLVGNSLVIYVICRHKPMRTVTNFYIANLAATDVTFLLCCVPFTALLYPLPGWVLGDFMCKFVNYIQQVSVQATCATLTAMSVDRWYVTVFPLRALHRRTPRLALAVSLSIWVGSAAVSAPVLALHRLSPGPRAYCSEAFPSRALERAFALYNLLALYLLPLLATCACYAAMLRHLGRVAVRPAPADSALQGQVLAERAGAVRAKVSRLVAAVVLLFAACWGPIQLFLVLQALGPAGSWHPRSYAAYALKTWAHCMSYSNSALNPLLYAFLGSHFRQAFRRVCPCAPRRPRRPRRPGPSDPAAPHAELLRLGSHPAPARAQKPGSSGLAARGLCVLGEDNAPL

Consider `c1ccc(N=Nc2ccccc2)cc1`, for which the Potency result in experiment [1], in experiment [2], in [3], in [4], in experiment [5] and in experiment [6] was “inactive” each time. Also, the Potency result in [7], in [8], in [9], in experiment [10], in experiment [11] and in experiment [12] was “inactive” in each case. Besides, the Potency entry in experiment [13], in experiment [14], in experiment [15], in [16], in experiment [17] and in [18] was “inactive” throughout.
For `CCC(C)(C)c1ccc(O)cc1`, the Potency in experiment [1] is 61.8 µM (active) and inactive; in experiment [10], 37.9 µM (active) and inactive; in experiment [11] it was 55.5 µM (active) and inactive. The Potency entry in [2], in [3], in [4], in experiment [5], in experiment [6] and in [7] was “inactive” throughout. Moreover, the Potency result in [8], in experiment [9], in [12], in experiment [13], in experiment [19] and in experiment [17] was “inactive” each time. Besides, in experiment [18], the Potency result was “inactive”.
Turning to `NN=C(N)N`, the Potency result in experiment [1], in experiment [2], in experiment [3], in [20], in [7] and in experiment [8] was “inactive” throughout. Also, the Potency entry in experiment [11], in [12], in [13], in experiment [14], in experiment [15] and in experiment [19] was “inactive” in each case. Further, the Potency result in experiment [16], in experiment [17] and in [18] was “inactive” throughout.
For `Nc1ccc([N+](=O)[O-])cc1N`, the values for the Potency in experiment [1] and in [2] were 13.7 µM (active) and 34.4 µM (active), respectively. Besides, the Potency entry in [3], in [4], in experiment [5], in experiment [6], in experiment [7] and in experiment [8] was “inactive” throughout. The Potency result in experiment [9], in experiment [10], in [11], in experiment [12], in [13] and in experiment [14] was “inactive” in each case. Moreover, the Potency entry in [17] and in [18] was “inactive” throughout.
As to `CCOC(=O)C(c1c(O)c2ccccc2oc1=O)c1c(O)c2ccccc2oc1=O`, the Potency result in experiment [1], in [2], in experiment [3], in [4], in experiment [5] and in [6] was “inactive” in each case. For the same compound, the Potency entry in experiment [7], in [8], in experiment [9], in [10], in experiment [11] and in experiment [12] was “inactive” in each case. In addition, the Potency entry in [13], in [14], in experiment [15], in [17] and in experiment [18] was “inactive” throughout.
Regarding `O=[N+]([O-])c1ccc(CBr)cc1`, the Potency result in experiment [1], in experiment [2], in [3], in [4], in [5] and in [6] was “inactive” in each case. The Potency entry in experiment [7], in experiment [9], in experiment [10], in experiment [12], in [14] and in experiment [15] was “inactive” throughout. In addition, the Potency entry in experiment [19], in experiment [16] and in [17] was “inactive” throughout.
Turning to `Nc1cccc2ccccc12`, the Potency entry in experiment [1], in experiment [3], in experiment [4], in experiment [5], in experiment [6] and in [7] was “inactive” each time. For the same compound, the Potency entry in experiment [8], in experiment [9], in experiment [11], in experiment [12], in [13] and in experiment [14] was “inactive” throughout. The Potency result in experiment [15], in experiment [19], in [17] and in experiment [18] was “inactive” in each case. The Potency result in experiment [2] is “inactive and 61.1 µM (active)”.

These data come from PubChem BioAssay (Tox21).
